From PubChem BioAssay (NCI)
About 83,000 compounds went through this panel and 20% of them were active in at least one assay; those are over-represented in the sample as a whole.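 A percent growth of 40 corresponds to 60% growth inhibition; 0 means no net growth; -100 means all cells died. Active threshold: below 10.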 A number with no mark means an inactive call. Calls of active or inactive are those of the source.

Experiments:
Assay in all cases: NCI-60 one-dose screen, 48 h (100 = growth as untreated, 0 = no growth, -100 = all killed)
Settings in all cases: 10 µM
HCT-15 colon = tested on: HCT-15 colon
HT29 colon = tested on: HT29 colon
SNB-75 CNS = tested on: SNB-75 CNS
SNB-19 CNS = tested on: SNB-19 CNS
U251 CNS = tested on: U251 CNS
PC-3 prostate = tested on: PC-3 prostate
SK-MEL-5 melanoma = tested on: SK-MEL-5 melanoma
UACC-62 melanoma = tested on: UACC-62 melanoma
LOX IMVI melanoma = tested on: LOX IMVI melanoma
SK-MEL-28 melanoma = tested on: SK-MEL-28 melanoma
SK-MEL-2 melanoma = tested on: SK-MEL-2 melanoma
EKVX NSCLC = tested on: EKVX NSCLC
UO-31 renal = tested on: UO-31 renal
TK-10 renal = tested on: TK-10 renal
ACHN renal = tested on: ACHN renal
CAKI-1 renal = tested on: CAKI-1 renal
A498 renal = tested on: A498 renal
CCRF-CEM leukemia = tested on: CCRF-CEM leukemia
MOLT-4 leukemia = tested on: MOLT-4 leukemia
SN12C renal = tested on: SN12C renal

Structure (SMILES)	growth (HCT-15 colon)	growth (HT29 colon)	growth (SNB-75 CNS)	growth (SNB-19 CNS)	growth (U251 CNS)	growth (PC-3 prostate) [%]	growth (SK-MEL-5 melanoma)	growth (UACC-62 melanoma)	growth (LOX IMVI melanoma)	growth (SK-MEL-28 melanoma)	growth (SK-MEL-2 melanoma)	growth (EKVX NSCLC) [%]	growth (UO-31 renal) [%]	growth (TK-10 renal) [%]	growth (ACHN renal) [%]	growth (CAKI-1 renal)	growth (A498 renal)	growth (CCRF-CEM leukemia)	growth (MOLT-4 leukemia)	growth (SN12C renal) [%]
O=C(Nc1cccc(Cl)c1)OCC(COC(=O)Nc1cccc(Cl)c1)(COC(=O)Nc1cccc(Cl)c1)[N+](=O)[O-]	22.6%	32%	49.9%	42.8%	34.7%	24.1	44.2%	31.9%	15.6%	51.1%	49.7%	28.3	30.9	53.7	39.8	49.8%	21.1%	21.4%	4.15% (active)	–
O=S(=O)(NC1c2ccccc2Oc2ccccc21)c1ccccc1	91.8%	92.2%	88.4%	105%	91.9%	88.2	102%	97.8%	87.5%	101%	94%	102	81.9	86.4	84.5	90.1%	92.2%	61.8%	88.1%	–
CCN(CCCNC(=O)Cc1cc(=O)oc2cc(N(C)C)ccc12)CCNc1ccnc2cc(Cl)ccc12	83.2%	18.6%	88.6%	91.5%	58.9%	78.7	76.2%	98.7%	66.4%	85%	117%	99.8	84.7	87.4	78.6	106%	81.5%	53.9%	44.4%	–
CC(=O)n1nc(C(=O)OC(C)(C)C)c2cc(F)c(F)cc21	101%	100%	80.2%	94.9%	104%	97.7	87%	80.3%	98.2%	96.8%	100%	105	92.6	113	108	101%	104%	97.5%	95%	–
Cc1ccc(-n2c(-c3cc4c([nH]c5ccccc54)c(-c4cccc(O)c4)n3)n[nH]c2=S)cc1	2.88% (active)	-44% (active)	5.15% (active)	4.47% (active)	-3.05% (active)	19.4	-17.5% (active)	-40.3% (active)	-77% (active)	7.56% (active)	-48.1% (active)	19.4	30.9	24.9	32.6	7.33% (active)	-40% (active)	7.56% (active)	0.747% (active)	–
COC(=O)c1cnc2c(c1)Oc1ccc(Cl)cc1-c1cc(C)nn1-2	87.3%	82.5%	91.7%	62%	50.4%	95.1	88.1%	74.7%	60.2%	96.4%	98.3%	71.2	82.8	95.4	42.4	57.8%	99.2%	121%	102%	–
O=C(/C=C/c1nnc2n(Cc3ccccc3)c(=O)c3c4c(sc3n12)CCCC4)c1ccccc1	88%	106%	116%	99.4%	40.6%	105	111%	99.6%	84.7%	119%	107%	92.4	–	136	125	44.6%	112%	–	-3.6% (active)	96.7
Cc1cc(O)c(C2=NN(c3ccc(S(N)(=O)=O)cc3)C(c3ccc(N(C)C)cc3)C2)c(C)c1Cl (centres undefined)	80.5%	52.7%	78.7%	107%	78.3%	13.6	79.6%	64.8%	82.8%	90.2%	92.5%	51.1	–	113	88.6	–	74.3%	28%	27.3%	74.8
CNC(=O)c1cc(Oc2ccc(NC(=O)Nc3ccc(Cl)c(C(C)(C)C)c3)c(F)c2)ccn1	38.9%	25.9%	104%	60%	52%	37.7	-23.2% (active)	16%	16.6%	34.8%	44.2%	29.9	41.6	54.8	31.5	54.4%	53.4%	40.6%	36.6%	–
